Measured values: PubChem BioAssay (NCATS)
Values without a mark were called inactive. Records with an inconclusive call do not appear. This is one part of the list. A call without a number means that no potency is given here. Activity calls are given as the source filed them. Unless noted, calls come from the whole dose curve; as a rule, active = well fitted curve in the direction sought with a large enough effect; inconclusive = small, poorly fitted or top-dose-only effect, or another doubt; inactive = no such curve, though single readings can be large; an effect the other way counts as inactive or inconclusive.

Legend:
[1] = biological target: Tumor susceptibility gene 101 protein (Homo sapiens) (UniProt Q99816); experiment: qHTS Assay for Iinhibitors of HIV-1 Budding by Blocking the Interaction of PTAP/TSG101: Hit Validation (AID 651600); note: nearly all actives have a fitted effect of over 70% in size; note: potency is the fitted concentration of half-maximal effect
Summary of the method: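 Fluorescence polarization binding assay: Tsg101 binding domain (10 uM) mixed with compounds and FITC-labeled PTAP peptide (50 nM) in HEPES pH 7.5, 0.15 M NaCl, 0.01% Tween 20, EDTA, TCEP; 20 min at r.t.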

[2] = biological target: Rap guanine nucleotide exchange factor 3 (Homo sapiens) (UniProt O95398); experiment: Confirmatory qHTS for agonist of cAMP-regulated guanine nucleotide exchange factor 3 (EPAC1) (AID 1645881);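 note: EPAC1 catalysed release of BODIPY-GDP from Rap1B seen as fluorescence loss; nearly all actives have a fitted effect of over 75% in size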
[3] = biological target: Rap guanine nucleotide exchange factor 4 (Homo sapiens) (UniProt Q8WZA2); experiment: Confirmatory qHTS for agonist of cAMP-regulated guanine nucleotide exchange factor 4 (EPAC2) (AID 1645884);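 note: nucleotide exchange releases bodipy-GDP from Rap1 and this lowers its fluorescence; nearly all actives have a fitted effect of over 65% in size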
[4] = biological target: Rap guanine nucleotide exchange factor 4 (Homo sapiens) (UniProt Q8WZA2); experiment: Confirmatory qHTS for antagonist of cAMP-regulated guanine nucleotide exchange factor 4 (EPAC2) (AID 1645885); note: nearly all actives have a fitted effect of over 25% in size
[5] = biological target: Rap guanine nucleotide exchange factor 3 (Homo sapiens) (UniProt O95398); experiment: Counterscreen qHTS for antagonist of cAMP-regulated guanine nucleotide exchange factor 3 (EPAC1) (AID 1645888);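 note: fluorescence loss as bound BODIPY-GDP is released from Rap1B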
Summary of the method: (§1)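 Rap1B–BODIPY-GDP (250 nM) with 50 uM GDP; compounds pin-transferred to 9.74 nM–152 uM final (activator) or from 7.32 nM upwards (inhibitor). Fluorescence Ex/Em 480/540 nm read at 5 and 30 min, then after adding cAMP or buffer, at room temperature.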

[6] = biological target: Rap guanine nucleotide exchange factor 3 (Homo sapiens) (UniProt O95398); experiment: Counterscreen qHTS for agonist of cAMP-regulated guanine nucleotide exchange factor 3 (EPAC1) (AID 1645889); note: nearly all actives have a fitted effect of over 40% in size; note: potency is the fitted concentration of half-maximal effect
Summary of the method: as §1

[7] = biological target: Glucocorticoid receptor (Homo sapiens) (UniProt P04150); experiment: GR-GFP Redistribution (AID 450;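 active = compounds whose dose series gives a full or clear partial fitted curve of increased nuclear translocation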; note: potency is the fitted concentration of half-maximal effect); conditions: U2OS GR-GFP nuclear translocation, laser cytometry, 2 h
[8] = qHTS for Inhibitors of the vitamin D receptor (VDR): Hit Validation using a Texas Red Assay (AID 602201); note: potency is the fitted concentration of half-maximal effect
Summary of the method: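 Fluorescence polarization with 1.5 uM VDR-LBD, LG19078 and 7 nM Texas Red (final). After 2 hours at ambient temperature, read at Ex 595 nm/Em 615 nm.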

[9] = AP1 Signaling Pathway (AID 357; active = well fitted curve in either direction with a large enough effect, not every such curve was filed as active;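 note: ME-180 reporter cells stimulated with EGF at its EC50 level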); conditions: ME-180 AP-1-bla reporter, EGF-induced, beta-lactamase ratio, 5 h; at 7.69 µM (top of the series) unless noted
Summary of the method: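 Cells are seeded overnight, exposed to compound titrations and an EC50 level of EGF for 5 hours at 37 °C, then loaded with CCF4 dye for 2.5 hours. Beta-lactamase activity under the AP-1 element is read as a blue/green ratio.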

[10] = NFAT Signaling Pathway (AID 444; active = well fitted curve in either direction with a large enough effect, not every such curve was filed as active;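 note: carbachol stimulus at about its EC50 of 1 µM final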); conditions: Jurkat NFAT-bla M1, carbachol, beta-lactamase ratio, 5 h; at 7.69 µM (top of the series) unless noted
Summary of the method: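 Jurkat cells with NFAT-driven β-lactamase reporter and co-expressed M1 receptor, stimulated with carbachol (final 1 uM, ~EC50), compound titration, 5 h at 37 °C. CCF4 loaded 1 h at RT; 460/530 nm ratio gave %activity and AC50.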

[11] = Stat Signaling Pathway (AID 446; active = well fitted curve in either direction with a large enough effect, not every such curve was filed as active;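 note: ME-180 cervical cancer cells given 40 pM IL-6 alongside compound; SIE-controlled beta-lactamase reporter measured as 460/530 nm FRET emission ratio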)
Summary of the method: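 Screening format detects activators and inhibitors alike: ME-180 SIE-bla cells stimulated at 40 pM IL-6 for 5 hrs with compound, then dual-emission beta-lactamase read at 405 nm excitation.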

[12] = qHTS Assay for Inhibitors of Fructose-1,6-bisphosphate Aldolase from Giardia Lamblia: Mammalian cellular toxicity (AID 2786);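 note: compound exposure lasted 48 h before reading; nearly all actives have a fitted effect of over 60% in size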
Summary of the method: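 CHO cells seeded at 250 cells/well with pin-tool-added compound, incubated 48 h at 37 °C, 5% CO2. Viability read as ATP content by ATPlite luminescence after 20 min.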

[13] = biological target: Fructose-bisphosphate aldolase (Giardia intestinalis (strain ATCC 50803 / WB clone C6)) (UniProt A8B2U2); experiment: qHTS Assay for Inhibitors of Fructose-1,6-bisphosphate Aldolase from Giardia Lamblia: Primary screen confirmation (AID 2787);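 note: aldolase product measured through coupled diaphorase step turning resazurin into fluorescent resorufin; nearly all actives have a fitted effect of over 45% in size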
Summary of the method: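 Confirmation of primary hits by qHTS up to 57.5 uM final compound. Enzyme at 40 nM with 30 uM ZnCl2, 10 min RT pre-incubation, then substrate/coupling/resorufin-forming detection mix for 20 min before fluorescence read at 525/598 nm.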

[14] = biological target: Fructose-bisphosphate aldolase A (Oryctolagus cuniculus) (UniProt P00883); experiment: qHTS Assay for Inhibitors of Fructose-1,6-bisphosphate Aldolase from Giardia Lamblia: Rabbit FBPA Selectivity (AID 2794); note: nearly all actives have a fitted effect of over 60% in size
Summary of the method: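 Selectivity counter-screen using rabbit Class I FBPA in a coupled enzyme system with fluorescent detection (ex 525 nm/em 598 nm). Compounds at up to 57.5 uM final were preincubated 10 min at RT with coupling enzymes, then substrate/detection reagent added for 20 min at RT.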

[15] = qHTS Assay for Inhibitors of Fructose-1,6-bisphosphate Aldolase from Giardia Lamblia: Coupling assay counterscreen confirmation (AID 2795); note: nearly all actives have a fitted effect of over 55% in size
Summary of the method: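 Coupling enzymes were first exposed to test compounds (final up to 57.5 uM) for 10 min at room temperature. A substrate plus coupling-system plus AmpLite Red mixture was then added, and after 20 more minutes fluorescence was measured at 525/598 nm.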

[16] = qHTS for Inhibitors of Plasmodium falciparum (GB4) proliferation (AID 504315); note: nearly all actives have a fitted effect of over 50% in size
Summary of the method: (§2)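 Erythrocytes infected with P. falciparum line (0.3% parasitemia, 2.5% hematocrit final) incubated with compounds 72 h at 37 °C, 5% CO2; SYBR Green lysis buffer added, fluorescence read next day. Normalized to 0.29 uM artemisinin and DMSO.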

[17] = qHTS for Inhibitors of Plasmodium falciparum (CP250) proliferation (AID 504320)
Summary of the method: as §2

Rap guanine nucleotide exchange factor 3 (Homo sapiens), sequence (O95398 whole entry, looked up): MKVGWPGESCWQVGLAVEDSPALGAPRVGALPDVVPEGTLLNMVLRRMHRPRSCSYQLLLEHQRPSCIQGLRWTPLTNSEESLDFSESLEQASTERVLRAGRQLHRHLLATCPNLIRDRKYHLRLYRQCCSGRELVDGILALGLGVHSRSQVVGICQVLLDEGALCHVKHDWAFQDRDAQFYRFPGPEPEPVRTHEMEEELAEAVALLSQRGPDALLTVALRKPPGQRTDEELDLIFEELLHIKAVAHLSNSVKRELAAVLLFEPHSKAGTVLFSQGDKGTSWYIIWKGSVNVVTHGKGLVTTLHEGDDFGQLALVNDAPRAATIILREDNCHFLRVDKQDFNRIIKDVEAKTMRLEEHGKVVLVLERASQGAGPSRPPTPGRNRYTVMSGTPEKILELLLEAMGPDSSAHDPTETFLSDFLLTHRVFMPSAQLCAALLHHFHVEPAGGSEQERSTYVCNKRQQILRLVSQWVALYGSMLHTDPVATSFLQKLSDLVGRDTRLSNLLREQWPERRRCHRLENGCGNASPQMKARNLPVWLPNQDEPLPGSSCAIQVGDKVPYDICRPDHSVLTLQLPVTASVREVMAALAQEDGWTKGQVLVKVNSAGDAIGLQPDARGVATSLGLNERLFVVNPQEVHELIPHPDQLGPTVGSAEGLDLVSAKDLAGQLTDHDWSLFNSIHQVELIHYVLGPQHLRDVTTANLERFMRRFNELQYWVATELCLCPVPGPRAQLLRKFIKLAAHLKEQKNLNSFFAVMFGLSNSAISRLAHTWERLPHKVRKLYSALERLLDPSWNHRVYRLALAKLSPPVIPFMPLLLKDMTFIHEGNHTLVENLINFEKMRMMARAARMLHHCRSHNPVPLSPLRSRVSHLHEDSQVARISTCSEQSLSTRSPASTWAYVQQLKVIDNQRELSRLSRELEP
Rap guanine nucleotide exchange factor 4 (Homo sapiens), sequence (Q8WZA2 whole entry, looked up): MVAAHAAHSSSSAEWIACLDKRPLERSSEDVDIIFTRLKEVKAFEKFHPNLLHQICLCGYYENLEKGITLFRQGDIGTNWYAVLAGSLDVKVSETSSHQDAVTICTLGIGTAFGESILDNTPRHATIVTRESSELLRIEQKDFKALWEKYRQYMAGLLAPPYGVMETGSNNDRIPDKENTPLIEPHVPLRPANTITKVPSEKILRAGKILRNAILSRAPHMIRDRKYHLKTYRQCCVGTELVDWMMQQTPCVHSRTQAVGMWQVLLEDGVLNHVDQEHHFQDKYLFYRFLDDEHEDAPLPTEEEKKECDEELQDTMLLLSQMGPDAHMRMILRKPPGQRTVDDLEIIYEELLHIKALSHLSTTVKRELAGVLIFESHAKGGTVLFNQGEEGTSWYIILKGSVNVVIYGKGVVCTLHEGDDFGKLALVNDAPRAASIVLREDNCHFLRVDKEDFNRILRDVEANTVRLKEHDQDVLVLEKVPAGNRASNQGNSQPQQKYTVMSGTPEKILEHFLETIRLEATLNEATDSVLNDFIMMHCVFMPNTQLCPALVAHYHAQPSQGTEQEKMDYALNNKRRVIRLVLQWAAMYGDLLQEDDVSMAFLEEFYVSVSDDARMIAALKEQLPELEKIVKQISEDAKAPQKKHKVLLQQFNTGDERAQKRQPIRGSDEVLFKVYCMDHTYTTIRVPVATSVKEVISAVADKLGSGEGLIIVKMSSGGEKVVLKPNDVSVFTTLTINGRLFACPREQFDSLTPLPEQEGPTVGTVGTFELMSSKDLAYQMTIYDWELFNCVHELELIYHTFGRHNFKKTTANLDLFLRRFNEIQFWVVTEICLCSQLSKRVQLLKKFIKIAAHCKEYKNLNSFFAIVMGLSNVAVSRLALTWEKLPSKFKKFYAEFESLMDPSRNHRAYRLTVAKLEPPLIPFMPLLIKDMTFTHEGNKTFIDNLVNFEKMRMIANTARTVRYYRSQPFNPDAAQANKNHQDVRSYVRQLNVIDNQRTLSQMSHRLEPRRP
Tumor susceptibility gene 101 protein (Homo sapiens), sequence (Q99816 whole entry, looked up, the tested form may be a part): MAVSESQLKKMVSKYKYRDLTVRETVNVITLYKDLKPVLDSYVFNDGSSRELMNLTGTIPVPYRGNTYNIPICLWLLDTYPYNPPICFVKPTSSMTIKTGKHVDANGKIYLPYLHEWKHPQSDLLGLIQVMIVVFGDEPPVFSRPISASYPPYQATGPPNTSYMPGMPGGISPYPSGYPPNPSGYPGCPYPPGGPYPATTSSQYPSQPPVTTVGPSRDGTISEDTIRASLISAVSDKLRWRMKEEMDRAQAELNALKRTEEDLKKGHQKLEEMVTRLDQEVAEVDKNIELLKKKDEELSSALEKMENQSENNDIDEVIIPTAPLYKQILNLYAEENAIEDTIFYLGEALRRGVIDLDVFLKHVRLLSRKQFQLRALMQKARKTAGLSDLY
Glucocorticoid receptor (Homo sapiens), sequence (P04150 whole entry, looked up): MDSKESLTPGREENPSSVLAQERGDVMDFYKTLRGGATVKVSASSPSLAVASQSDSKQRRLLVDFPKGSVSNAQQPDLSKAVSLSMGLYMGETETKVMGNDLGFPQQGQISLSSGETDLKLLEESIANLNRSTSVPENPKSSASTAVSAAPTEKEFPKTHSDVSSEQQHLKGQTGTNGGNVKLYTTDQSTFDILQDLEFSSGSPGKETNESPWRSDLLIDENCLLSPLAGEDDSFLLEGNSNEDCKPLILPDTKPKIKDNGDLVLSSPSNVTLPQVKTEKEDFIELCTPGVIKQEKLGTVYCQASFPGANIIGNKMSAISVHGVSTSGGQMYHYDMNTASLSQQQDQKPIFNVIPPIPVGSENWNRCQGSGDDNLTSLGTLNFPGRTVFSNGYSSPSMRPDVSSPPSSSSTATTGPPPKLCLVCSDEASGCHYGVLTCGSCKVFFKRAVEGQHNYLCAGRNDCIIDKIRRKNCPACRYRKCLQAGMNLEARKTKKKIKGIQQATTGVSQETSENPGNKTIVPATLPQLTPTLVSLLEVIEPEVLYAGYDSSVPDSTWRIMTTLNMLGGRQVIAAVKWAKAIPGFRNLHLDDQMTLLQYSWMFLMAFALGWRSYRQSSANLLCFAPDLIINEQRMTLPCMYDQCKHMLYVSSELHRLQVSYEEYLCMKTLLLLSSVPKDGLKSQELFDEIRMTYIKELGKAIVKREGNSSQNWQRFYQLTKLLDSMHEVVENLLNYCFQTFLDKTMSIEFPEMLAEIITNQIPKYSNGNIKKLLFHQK
Fructose-bisphosphate aldolase (Giardia intestinalis (strain ATCC 50803 / WB clone C6)), sequence (A8B2U2 whole entry, looked up): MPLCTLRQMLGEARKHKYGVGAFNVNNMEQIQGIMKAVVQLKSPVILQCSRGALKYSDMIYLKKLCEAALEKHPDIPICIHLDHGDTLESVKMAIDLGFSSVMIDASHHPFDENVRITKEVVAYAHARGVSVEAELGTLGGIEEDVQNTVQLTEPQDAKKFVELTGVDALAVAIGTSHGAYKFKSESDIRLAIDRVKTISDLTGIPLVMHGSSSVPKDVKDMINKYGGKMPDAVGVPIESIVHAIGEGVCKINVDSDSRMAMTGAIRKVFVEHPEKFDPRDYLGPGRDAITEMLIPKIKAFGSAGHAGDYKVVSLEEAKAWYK
Fructose-bisphosphate aldolase A (Oryctolagus cuniculus), sequence (P00883 whole entry, looked up): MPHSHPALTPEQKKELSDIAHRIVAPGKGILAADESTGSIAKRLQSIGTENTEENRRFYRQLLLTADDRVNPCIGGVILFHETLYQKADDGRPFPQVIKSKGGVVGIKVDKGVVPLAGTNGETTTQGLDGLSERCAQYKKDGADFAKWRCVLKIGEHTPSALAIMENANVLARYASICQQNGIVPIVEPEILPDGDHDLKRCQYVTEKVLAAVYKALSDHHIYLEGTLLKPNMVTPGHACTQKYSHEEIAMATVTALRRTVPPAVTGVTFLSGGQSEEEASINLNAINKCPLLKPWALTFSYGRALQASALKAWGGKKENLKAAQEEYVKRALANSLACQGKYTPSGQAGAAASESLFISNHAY

## O=C(CCl)N1c2ccccc2Oc2ccc3ccccc3c21
[1]
  Potency: inactive
[2]
  Potency: inactive
[3]
  Potency: inactive
[4]
  Potency: inactive
[5]
  Potency: inactive
[6]
  Potency: 35.5 µM (active)

## Cc1ccc(/C=N/N2CCN(Cc3cccc4ccccc34)CC2)o1
[2]
  Potency: inactive
[3]
  Potency: inactive
[4]
  Potency: inactive
[5]
  Potency: inactive
[6]
  Potency: inactive

## CC1(C)Cc2c(C#N)c(N3CCN(C(=O)c4ccco4)CC3)nc(-c3ccco3)c2CS1
[7]
  Potency: > 20.6 µM
[2]
  Potency: inactive
[3]
  Potency: inactive
[4]
  Potency: inactive
[5]
  Potency: inactive
[6]
  Potency: inactive

## CC1=NN(c2cccc(C(=O)O)c2)C(=O)/C1=C\C=C/c1ccccc1
[8]
  Potency: 5.62 µM (active)
[2]
  Potency: inactive
[3]
  Potency: inactive
[4]
  Potency: inactive
[5]
  Potency: inactive

## CC(C)OC(=O)C(C#N)c1nc2ccccc2nc1N1CCCC1 (stereo not given)
[9]
  activity change, negative = inhibition: 8.73% [at 17.2 µM]
[10]
  activity change, negative = inhibition: -13.2% [at 17.2 µM]
[11]
  outcome: inactive
[7]
  Potency: > 20.6 µM
[2]
  Potency: inactive
[3]
  activation: 3.69% [at 17.1 µM, percent relative to cAMP agonist control]
[4]
  Potency: inactive
[5]
  activity change, negative = inhibition: -19.9% [at 30.8 µM]
[6]
  activation: 3.58% [at 30.8 µM]

## CCCc1nc2ccccc2c(=O)n1/N=C/c1ccc(O)c(O)c1
[12]
  outcome: inactive
[13]
  outcome: inactive
[14]
  outcome: inactive
[15]
  outcome: inactive
[2]
  Potency: inactive
[3]
  Potency: inactive
[4]
  Potency: inactive
[5]
  Potency: inactive
[6]
  Potency: inactive

## O=C(O)c1ccccc1NS(=O)(=O)c1ccc(NN=Cc2ccccc2F)c([N+](=O)[O-])c1
[2]
  Potency: inactive
[3]
  activation: 4.76% [at 17.1 µM, percent relative to cAMP agonist control]
[4]
  Potency: inactive
[5]
  activity change, negative = inhibition: -10.7% [at 30.8 µM]
[6]
  activation: 23.2% [at 30.8 µM]

## CC1(OC(=O)C2CCCC2)C(=O)C=C2C=C(c3ccsc3)N(Cc3ccco3)C=C2C1=O (stereo not given)
[16]
  outcome: inactive
[17]
  outcome: inactive
[2]
  Potency: inactive
[3]
  Potency: inactive
[4]
  Potency: inactive
[5]
  Potency: inactive

## COc1ccc(S(=O)(=O)Nc2cc(SCC(=O)O)c(O)c3ccccc23)cc1
[8]
  Potency: 3.55 µM (active)
[2]
  Potency: inactive
[3]
  Potency: inactive
[4]
  Potency: inactive
[5]
  Potency: inactive
[6]
  Potency: 56.2 µM (active)

## Cc1ccc(NC(=O)CN2C(=O)S/C(=C/c3ccc(O)c([N+](=O)[O-])c3)C2=O)cc1C
[2]
  Potency: inactive
[3]
  Potency: inactive
[4]
  Potency: inactive
[5]
  Potency: inactive
[6]
  Potency: inactive

## C=CCN(CC=C)Cc1cc(=O)oc2cc(C)c(Cl)cc12
[2]
  Potency: inactive
[3]
  activation: 4.33% [at 17.1 µM, percent relative to cAMP agonist control]
[4]
  Potency: inactive
[5]
  activity change, negative = inhibition: -4.4% [at 30.8 µM]
[6]
  activation: 3.33% [at 30.8 µM]

## Cc1c2cc(O)c(=O)cc-2oc2cc(O)c(O)cc12
[1]
  Potency: 1.83 µM (active)
[2]
  Potency: inactive
[3]
  activation: -3.29% [at 17.1 µM, percent relative to cAMP agonist control]
[4]
  Potency: inactive
[5]
  activity change, negative = inhibition: -2.73% [at 30.8 µM]
[6]
  activation: 0.526% [at 30.8 µM]

## O=C(NNc1cc(Br)c(O)c(Br)c1)c1ccccc1
[8]
  Potency: 25.1 µM (active)
[2]
  Potency: inactive
[3]
  activation: -6.77% [at 17.1 µM, percent relative to cAMP agonist control]
[4]
  Potency: inactive
[5]
  activity change, negative = inhibition: -6.86% [at 30.8 µM]
[6]
  activation: 11.6% [at 30.8 µM]

## Cc1ccc(NC(=O)CCC(=O)c2cccs2)nc1
[2]
  Potency: inactive
[3]
  activation: 3.39% [at 17.1 µM, percent relative to cAMP agonist control]
[4]
  Potency: inactive
[5]
  activity change, negative = inhibition: -8.32% [at 30.8 µM]
[6]
  activation: 21.4% [at 30.8 µM]

## Cc1ccnc(NC(=O)C2CCN(S(=O)(=O)c3cccc(C(F)(F)F)c3)CC2)c1
[2]
  Potency: inactive
[3]
  Potency: inactive
[4]
  Potency: inactive
[6]
  Potency: inactive

## Cc1ccc(NS(=O)(=O)c2cccc(C(=O)OCC(=O)NCc3ccco3)c2)cc1
[2]
  Potency: inactive
[3]
  Potency: inactive
[4]
  Potency: inactive
[6]
  Potency: inactive

## CC1CN(C(=O)c2ccc(-c3cccc(C(F)(F)F)c3)o2)CC(C)O1 (stereo not given)
[2]
  Potency: inactive
[3]
  activation: 6.74% [at 17.1 µM, percent relative to cAMP agonist control]
[4]
  Potency: inactive
[6]
  activation: 1.55% [at 30.8 µM]

## CC(C)CCNC(=O)c1onc(CSc2ccccn2)c1C(=O)NCCC(C)C
[2]
  Potency: inactive
[3]
  Potency: inactive
[4]
  Potency: inactive
[6]
  Potency: inactive
